Measurements from PubChem BioAssay AID1508619 (National Center for Advancing Translational Sciences (NCATS), 2020).
Results filed as inconclusive are left out. A call without a number means that no potency is given here. Activity calls are given as the source filed them. Calls come from the whole dose curve; as a rule, active = well fitted inhibition curve with a large enough effect; inconclusive = small, poorly fitted or top-dose-only effect; inactive = no such curve, though single readings can be large or run the other way.
Potency is the fitted concentration of half-maximal effect.

Test: Counterscreen qHTS for Identification of Calcium Integrin Binding Protein 1 (CIB1) Competitor
Details: series mostly up to 114 µM
From the text: Assay Provider: Ulhas P. Naik, PhD
Sidney Kimmel Medical College
Thomas Jefferson University, Philadelphia, PA
Primary function of platelets is to maintain hemostasis. At the site of vascular injury, platelets adhere to adhesive proteins such as collagen and von Willebrand factor. Adherent platelets are activated and generate soluble platelet agonists such as thrombin, ADP and thromboxane A2. Following exposure of circulating platelets to these agonists, results in platelet shape change, granule secretion and activation of platelet integrin alphaIIb-beta3. Ligand binding to activated integrin alphaIIb-beta3 triggers outside-in signaling, leading to platelet aggregation, stabilization of platelet plug, and clot retraction. Upon atherosclerotic plaque rupture also causes platelet plug formation, which underlies a number of cardiovascular diseases such as myocardial infraction and stroke. A number of anti-platelet drugs such as aspirin, clopidogrel, prasugrel, vorapaxar, and eptifibatide are currently available to prevent the thrombotic complications. However, these anti-platelet agents have several limitations including inherent variability in individual responses, developing resistance, and serious bleeding side effects. For these reasons they are not suitable for long-term protection. Based on the experiences with current anti-platelet drugs, it appears that the most useful therapeutic approach is to intersect the secondary responses such as integrin outside-in signaling or recruitment of platelets by TxA2 and secreted ADP. Compounds, which can largely preserve the primary hemostatic function of platelets but inhibit secondary response will be most desired therapeutic agents for treatment of cardiovascular disease.
CIB1 is a calcium integrin binding protein, which specifically interact with the alphaIIb subunit of integrin alphaIIb-beta3. Binding of CIB1 to alphaIIb regulates the outside-in signaling in platelets, which is needed for thrombus stabilization and thrombus growth. […] Therefore, we propose that discovery of a small molecule that can prevent the association of CIB1 and alphaIIb-beta3 will be a potential anti-platelet agent that can block the thrombus formation without undue effect on hemostasis.
To develop fluorescence polarization (FP) assay using fluorescently labeled alphaIIb peptide and CIB1 protein. Using FP assay characterize the binding affinity, competitive inhibition, and acceptable Z factor (0.5 to1) in order to perform the HTS to identify small molecule compound that can prevent CIB1 binding to platelet integrin alphaIIb-beta3. Active compounds were re-acquired and validated using confirmatory and counterscreens (using 100 nM scrambled peptide).
[1] Naik MU, Nigam A, Manrai P, et al. CIB1 deficiency results in impaired thrombosis: the potential role of CIB1 in outside-in signaling through integrin alpha IIb beta 3. J Thromb Haemost. 2009;7(11):1906-1914. doi:10.1111/j.1538-7836.2009.03581.
SEQUENCE No. (1, 2, 3, etc.); […] (e.g., Cells, Incubation, Reagent, etc.); VALUE and DESCRIPTION.
1; Reagent; 3 uL; Protein or buffer (4/3x)
2; Compound; 46 nL; Control inhibitor / compound library
3; Time; 15 min; Room temperature incubation
4; Reagent; 1 uL; Fluorescent labeled peptide (4x)
5; Time; 1000 rpm; Centrifuge
6; Time; 15 min; Room temperature incubation
7; Detection; Ex 480/ Em 540; ViewLux Fluorescence Read
NOTES (numbers refer to sequence above)
1; Protein Mixture: C1B1-GST (final concentrations of 1 uM). Buffer composition: 5 mM HEPES pH 7.4, 125 mM NaCl, 5 mM CaCl2, 0.01% Tween20.
2; Control Inhibitor: unlabeled peptide (final concentration range 17.4 nM to 572 uM). Compound Library final concentration range 18.3 nM to 114 uM.
3; Room temperature incubation.
4; Fluorescent Labeled Peptide: FITC-alphaIIb (final concentration of 100 nM). Sequence of Scrambled peptide: Acetyl-[…]-FITC (purity is 95.37%).
6; Room temperature incubation.
[…]
For `O=C(O)c1ccccc1SC1=NS(=O)(=O)c2ccccc21`, the Potency was “inactive”. For `O=C1c2c(O)ccc(O)c2C(=O)c2c(NCCNCCO)ccc(NCCNCCO)c21`, the Potency was 20 µM (active). With `NC(=O)c1ncn([C@@H]2O[C@H](CO)[C@@H](O)[C@@H]2O)c1O` the Potency was “inactive”. With `O=C(O)c1ccc(O)c2ncc(-c3n[nH]nc3-c3ccccc3)cc12` the Potency was “inactive”. With `Cc1ccc(Cl)cc1NC(=O)c1nc[nH]c1C(=O)Nc1nc2ccccc2[nH]1` the Potency was “inactive”. With `COC(=O)c1ccc(O)c2ncc(-c3ccc(C(=O)N4CCNCC4)cc3)cc12` the Potency was “inactive”. With `Nc1ccc(O)c([N+](=O)[O-])c1` the Potency was 63.1 µM (active). In the case of `O=C1c2cccc(O)c2C(=O)c2c(O)cc(CO)cc21`, the Potency is reported as “inactive”. With `CC(=O)Nc1sc2c(c1-c1nc3ccccc3s1)CNC2` the Potency was “inactive”. With `O=S(=O)(Nc1nccs1)c1ccc(NCc2cc(Cl)ccc2O)cc1` the Potency was “inactive”. In the case of `N#Cc1cnc(NS(=O)(=O)c2ccc(NC(=O)Cc3ccc(Cl)c(Cl)c3)cc2)s1`, the Potency is reported as “inactive”. With `C[n+]1cc2c3c(ccc2c2ccc4cc5c(cc4c21)OCO5)OCO3` the Potency was “inactive”. In the case of `O=c1c2ccccc2nc2sc(NS(=O)(=O)c3ccc4c(c3)CCC4)nn12`, the Potency is reported as “inactive”. For `O=[S+]([O-])(NCc1nccs1)c1ccc(Nc2nc(-c3ccccc3)cs2)cc1`, the Potency was 50.1 µM (active). For `Nc1ccc(CNc2ccc([S+](=O)([O-])Nc3nccs3)cc2)c(O)c1`, the Potency was 50.1 µM (active). In the case of `Cc1cc(NS(=O)(=O)c2ccc(NC(=O)Cc3ccc(F)c(Cl)c3)cc2)no1`, the Potency is reported as “inactive”. In the case of `Cc1ccc(C(=O)Nc2ccc(S(=O)(=O)O)c3cc(S(=O)(=O)O)cc(S(=O)(=O)O)c23)cc1NC(=O)c1cccc(NC(=O)Nc2cccc(C(=O)Nc3cc(C(=O)Nc4ccc(S(=O)(=O)O)c5cc(S(=O)(=O)O)cc(S(=O)(=O)O)c45)ccc3C)c2)c1`, the Potency is reported as “inactive”. With `CC(O)c1ccc(-c2ccc3ncnc(N4CCOCC4)c3c2)o1` (stereo not given) the Potency was “inactive”. For `CO[C@@]12[C@H](COC(N)=O)C3=C(C(=O)C(C)=C(N)C3=O)N1C[C@@H]1N[C@@H]12`, the Potency was “inactive”. In the case of `CC(=O)NC(c1cccs1)c1cc(Br)c2cccnc2c1O` (stereo not given), the Potency is reported as “inactive”. For `Cc1nc(C(=O)NCC(=O)O)c(O)c2ccc(Oc3ccccc3)cc12`, the Potency was “inactive”. In the case of `O=C(O)c1c(Cl)c(Cl)c(Cl)c(Cl)c1-c1c2cc(I)c(=O)c(I)c-2oc2c(I)c(O)c(I)cc12`, the Potency is reported as “inactive”. With `CN1CCN(c2ccc(-c3cc(O)c4ncccc4c3)cc2)CC1` the Potency was “inactive”. For `Cn1cc(-c2[nH]c3cc(NC(=O)[C@H](N)C4CCCCC4)cc4c3c2C=NNC4=O)cn1`, the Potency was 79.4 µM (active). For `CS(=O)(=O)c1ccc(C(=O)OCC(=O)N2CCC(Cc3ccccc3)CC2)cc1[N+](=O)[O-]`, the Potency was “inactive”. In the case of `O=C(O)c1ccc(O)c2ncc(N3CCC(N4CCOCC4)C3)cc12` (stereo not given), the Potency is reported as “inactive”. For `O=c1[nH]sc2cc(Cl)ccc12`, the Potency was “inactive”. With `Cc1c(C)n(Cc2ccc(-c3ccccc3C(=O)O)cc2)c2ccc(C(=O)N[C@@H](C)c3ccc([N+](=O)[O-])cc3)cc12` the Potency was “inactive”. With `O=C(NC(c1ccco1)c1cc(Cl)c2cccnc2c1O)c1cccs1` (stereo not given) the Potency was “inactive”. In the case of `C=CCNc1oc(-c2ccc(-c3ccccc3)cc2)nc1C#N`, the Potency is reported as “inactive”. With `NC[C@H](O)c1ccc(O)c(O)c1` the Potency was “inactive”. In the case of `C=CCNc1oc(-c2cccc3ccccc23)nc1C#N`, the Potency is reported as “inactive”. For `Cc1cc2nc3ccc(=[N+](C)C)cc-3sc2cc1N`, the Potency was 44.7 µM (active). With `CCN(CC)C(=S)SSC(=S)N(CC)CC` the Potency was “inactive”. With `CCCC(=O)c1cc(O)c(O)cc1O` the Potency was 31.6 µM (active). With `O=C(NNC(=O)c1nc2ccccc2[nH]1)OCc1ccccc1` the Potency was “inactive”. In the case of `Oc1cccc2c(-c3nn[nH]n3)ccnc12`, the Potency is reported as “inactive”. For `C=Cc1c(C)c2cc3[nH]c(cc4nc(cc5nc(cc1[nH]2)C(C)=C5CCC(=O)O)C(CCC(=O)O)=C4C)c(C)c3C=C`, the Potency was 25.1 µM (active). In the case of `COc1ccc(C(=O)Nc2nc(-c3ccccc3)cs2)c(NS(=O)(=O)c2ccc(C)cc2)c1`, the Potency is reported as “inactive”. With `Cc1cc(=O)oc2cc(SC3=NS(=O)(=O)c4ccccc43)ccc12` the Potency was “inactive”.
